A short description of experiment [1]: qHTS assay to identify small molecule antagonists of the thyroid receptor (TR) signaling pathway - cell viability counter screen (AID 743064). Note: nearly all actives have a fitted effect of over 50% in size. Put shortly:
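Plate GH3.TRE-Luc cells; incubate 4 h at 37 °C; add compound, then T3 to 1 nM final; incubate 23.5 h; add CellTiter-Fluor; incubate 30 min at 37 °C, 5% CO2; read fluorescence.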

A short description of experiment [2]: qHTS assay to identify small molecule antagonists of the thyroid receptor (TR) signaling pathway (AID 743065). Note: nearly all actives have a fitted effect of over 55% in size. Put shortly: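 GH3.TRE-Luc rat pituitary cells carrying two TR response elements driving luciferase were plated for 4 h, given compound plus 1 nM T3 (final), and incubated 23.5 h at 37 C. ONE-Glo luminescence measured reporter inhibition; CellTiter-Fluor fluorescence tracked cytotoxicity.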

Experiment [3] has as its system thyroid hormone receptor (rat, GH3 cells). As to the kind of experiment: qHTS assay to identify small molecule agonists of the thyroid receptor (TR) signaling pathway (AID 743066; calls by dose curve).
Experiment [4] deals with Estrogen receptor (Homo sapiens) (UniProt P03372). Nature of the experiment: qHTS assay to identify small molecule antagonists of the estrogen receptor alpha (ER-alpha) signaling pathway (AID 743069; active = well fitted curve in the direction sought with a large enough effect in the signal ratio in the repeat runs, not every such curve was filed as active; inconclusive = weak or mixed curves, or effect the other way; inactive = no such curve, though single readings can be large or run the other way; the % refers to the signal ratio; note: potency is the fitted concentration of half-maximal effect). Put shortly:
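A 17beta-estradiol challenge was applied right after compound transfer to ER-alpha-UAS-bla HEK293 cells previously kept in charcoal-stripped serum. Plates stood 18 hr at 37C and 5% CO2; fluorescence was read following 2 hr FRET substrate loading at room temperature.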

Experiment [5] can be described thus: qHTS assay to identify small molecule antagonists of the estrogen receptor alpha (ER-alpha) signaling pathway - cell viability counter screen (AID 743074; calls by dose curve;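 note: HEK293 cells carrying ER-alpha-UAS-bla reporter stimulated with 17beta-estradiol; nearly all actives have a fitted effect of over 45% in size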).
Experiment [6] concerns the target Estrogen receptor (Homo sapiens) (UniProt P03372). As to the kind of experiment: qHTS assay to identify small molecule agonists of the estrogen receptor alpha (ER-alpha) signaling pathway (AID 743075; calls by dose curve;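 note: HEK293 GripTite cells with ER-alpha and UAS-driven beta-lactamase reporter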; note: potency is the fitted concentration of half-maximal effect).
Experiment [7] has the same target. Nature of the experiment: qHTS assay to identify small molecule agonists of the estrogen receptor alpha (ER-alpha) signaling pathway using the BG1 cell line (AID 743079). Note: nearly all actives have a fitted effect of over 20% in size. Note: potency is the fitted concentration of half-maximal effect. As to conditions: BG1Luc4E2 cells, ERE-luciferase agonist, 22 h; activation: at 70.3 µM (top of the series).
Experiment [8] can be described thus: qHTS assay to identify small molecule antagonists of the estrogen receptor alpha (ER-alpha) signaling pathway using the BG1 cell line (AID 743080; calls by dose curve;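 note: BG1 cells stimulated with 17beta-estradiol alongside compound; nearly all actives have a fitted effect of over 25% in size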). Put shortly: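 After 5 days in phenol-red-free 10% charcoal-stripped FBS medium, BG1-Luc-4E2 cells were seeded, left 24 h at 37 C, co-treated with compounds and 17beta-estradiol for 21.5 h, then assayed for viability and luciferase.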

Experiment [9] is described as follows: qHTS assay to identify small molecule antagonists of the estrogen receptor alpha (ER-alpha) signaling pathway using the BG1 cell line - cell viability counter screen (AID 743081).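 Note: compound given together with 17beta-estradiol as the ER stimulus; nearly all actives have a fitted effect of over 45% in size.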
In the next experiment the target is Aromatase (Homo sapiens) (UniProt P11511). As to the kind of experiment: qHTS assay to identify aromatase inhibitors (AID 743083). Note: nearly all actives have a fitted effect of over 55% in size.

The structures appear in SMILES notation. Activity calls are given as the source filed them. Unless noted, calls come from the whole dose curve; as a rule, active = well fitted curve in the direction sought with a large enough effect in the repeat runs; inconclusive = weak or mixed curves; inactive = no such curve, though single readings can be large; an effect the other way counts as inactive or inconclusive.

Estrogen receptor (Homo sapiens), sequence (P03372 whole entry, looked up): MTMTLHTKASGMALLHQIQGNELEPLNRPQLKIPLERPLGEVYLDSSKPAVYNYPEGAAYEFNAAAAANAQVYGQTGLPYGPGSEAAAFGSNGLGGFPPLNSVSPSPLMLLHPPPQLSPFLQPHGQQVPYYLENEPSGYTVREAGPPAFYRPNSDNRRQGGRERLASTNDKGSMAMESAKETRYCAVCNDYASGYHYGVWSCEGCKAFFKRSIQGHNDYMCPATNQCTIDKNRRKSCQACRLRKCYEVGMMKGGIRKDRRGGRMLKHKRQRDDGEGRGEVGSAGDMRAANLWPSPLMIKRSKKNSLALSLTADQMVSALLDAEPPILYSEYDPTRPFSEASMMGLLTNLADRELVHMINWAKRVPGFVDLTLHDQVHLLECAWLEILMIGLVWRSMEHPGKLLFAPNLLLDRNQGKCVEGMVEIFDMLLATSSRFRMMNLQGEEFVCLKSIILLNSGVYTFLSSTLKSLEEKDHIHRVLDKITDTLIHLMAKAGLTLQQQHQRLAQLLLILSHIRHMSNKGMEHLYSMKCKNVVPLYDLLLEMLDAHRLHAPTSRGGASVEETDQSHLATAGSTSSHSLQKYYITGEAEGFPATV
Aromatase (Homo sapiens), sequence (P11511 whole entry, looked up): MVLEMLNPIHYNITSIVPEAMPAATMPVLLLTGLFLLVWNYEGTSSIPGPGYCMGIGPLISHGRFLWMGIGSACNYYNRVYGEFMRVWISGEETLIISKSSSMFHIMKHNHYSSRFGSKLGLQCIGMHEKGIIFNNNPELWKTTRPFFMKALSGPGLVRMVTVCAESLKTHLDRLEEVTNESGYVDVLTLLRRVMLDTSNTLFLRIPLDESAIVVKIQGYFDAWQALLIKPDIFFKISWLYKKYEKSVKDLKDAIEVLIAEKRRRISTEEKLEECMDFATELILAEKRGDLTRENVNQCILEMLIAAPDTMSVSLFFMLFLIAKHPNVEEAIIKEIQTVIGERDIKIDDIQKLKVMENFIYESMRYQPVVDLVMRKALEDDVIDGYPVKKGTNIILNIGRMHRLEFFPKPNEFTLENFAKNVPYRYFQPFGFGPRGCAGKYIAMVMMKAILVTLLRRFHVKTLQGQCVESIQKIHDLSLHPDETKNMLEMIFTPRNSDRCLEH

As for `C[C@H](CSC(=O)c1ccccc1)C(=O)N1C[C@@H](Sc2ccccc2)C[C@H]1C(=O)O`, the Potency entry in experiment [1], in experiment [2], in [3], in [4], in [5] and in experiment [6] was “inactive” each time. Also, the Potency result (in [7]; in experiment [8]; in experiment [9]; with Aromatase (Homo sapiens)) was “inactive” each time.
`CC(C)CN(C[C@@H](O)[C@H](Cc1ccccc1)NC(=O)O[C@H]1CO[C@H]2OCC[C@H]21)S(=O)(=O)c1ccc(N)cc1`: the Potency result in [1], in [2], in experiment [3], in [4], in experiment [5] and in experiment [6] was “inactive” in each case. For the same compound, the Potency entry (in experiment [7]; in experiment [8]; in experiment [9]; with Aromatase (Homo sapiens)) was “inactive” throughout.
`CC1(O)CCC(C(C)(C)O)CC1` (stereo not given): the Potency result in [1], in [2], in [3], in [4], in [5] and in experiment [6] was “inactive” throughout. The Potency entry (in experiment [7]; in experiment [8]; in experiment [9]; in the experiment with Aromatase (Homo sapiens)) was “inactive” in each case.
Turning to `CC(C)CN(C[C@@H](OP(=O)(O)O)[C@H](Cc1ccccc1)NC(=O)O[C@H]1CCOC1)S(=O)(=O)c1ccc(N)cc1`, the Potency entry in experiment [1], in experiment [2], in [3], in [4], in [5] and in experiment [6] was “inactive” throughout. Besides, the Potency entry (in experiment [7]; in experiment [8]; in experiment [9]; in the experiment with Aromatase (Homo sapiens)) was “inactive” each time.
For `CC(=O)O[C@H]1C[C@@H]2CC[C@@H]3[C@H](CC[C@@]4(C)[C@H]3C[C@H](N3CC[N+](C)(C)CC3)[C@@H]4OC(C)=O)[C@@]2(C)C[C@@H]1N1CC[N+](C)(C)CC1`, the Potency entry in experiment [1], in experiment [2], in [3], in experiment [4], in [5] and in experiment [6] was “inactive” throughout. Also, the Potency result (in [7]; in experiment [8]; in [9]; in the experiment with Aromatase (Homo sapiens)) was “inactive” throughout.
For the compound `CC(Oc1ccccc1)C(=O)N[C@@H]1C(=O)N2[C@@H]1SC(C)(C)[C@@H]2C(=O)O` (stereo not given in full), the Potency entry in [1], in [2], in [3], in experiment [4], in experiment [5] and in [6] was “inactive” in each case. Further, the Potency entry (in experiment [7]; in [8]; in experiment [9]; in the experiment with Aromatase (Homo sapiens)) was “inactive” in each case.
For `NCCC(=O)[N-][C@@H](Cc1cnc[nH]1)C(=O)O.[Zn]`, the Potency entry in [1], in [2], in experiment [3], in experiment [4], in [5] and in experiment [6] was “inactive” in each case. In addition, the Potency entry (in experiment [7]; in experiment [8]; in [9]; with Aromatase (Homo sapiens)) was “inactive” in each case.
As to `O=C(O)[C@H]1/C(=C/CO)O[C@@H]2CC(=O)N21`, the Potency entry in [1], in experiment [2], in experiment [3], in experiment [4], in [5] and in experiment [6] was “inactive” throughout. In addition, the Potency result (in [7]; in experiment [8]; in [9]; with Aromatase (Homo sapiens)) was “inactive” each time.
Consider `C[Se]CCC(N)C(=O)O` (stereo not given), for which the Potency result in [1], in [2], in experiment [3], in [4], in experiment [5] and in experiment [6] was “inactive” in each case. In addition, the Potency result (in [7]; in [8]; in experiment [9]; with Aromatase (Homo sapiens)) was “inactive” in each case.
For the compound `COc1ccc(C(=O)CCC(=O)O)c2ccccc12`, the Potency entry in experiment [1], in experiment [2], in [3], in experiment [4], in experiment [5] and in [6] was “inactive” each time. The Potency result (in experiment [7]; in [8]; in [9]; with Aromatase (Homo sapiens)) was “inactive” in each case.
For `CC(C)CCCC(C)NC(C)C` (stereo not given), the Potency entry in [1], in experiment [2], in [3], in experiment [4], in experiment [5] and in experiment [6] was “inactive” throughout. Moreover, the Potency result (in experiment [7]; in [8]; in experiment [9]; with Aromatase (Homo sapiens)) was “inactive” throughout.
As to `CC(C)(C)NCC(O)CSc1nc(-c2ccc(C(N)=O)s2)cs1` (stereo not given), the Potency result in [1], in experiment [2], in experiment [3], in experiment [4], in [5] and in [6] was “inactive” throughout. The Potency result (in experiment [7]; in experiment [8]; in experiment [9]; with Aromatase (Homo sapiens)) was “inactive” each time.
Consider `C=CCCCCCCCCC(=O)OC`, for which the Potency result in experiment [1], in [2], in experiment [3], in [4], in experiment [5] and in experiment [6] was “inactive” throughout. Moreover, the Potency result (in [7]; in experiment [8]; in [9]; with Aromatase (Homo sapiens)) was “inactive” throughout.
`O=C(O)c1cccc(/C=C2/C[C@@H]3[C@@H](/C=C/[C@@H](O)C4CCCCC4)[C@H](O)C[C@@H]3O2)c1`: the Potency entry in experiment [1], in experiment [2], in [3], in experiment [4], in [5] and in experiment [6] was “inactive” in each case. The Potency result (in experiment [7]; in experiment [8]; in experiment [9]; with Aromatase (Homo sapiens)) was “inactive” each time.
As to `CC1(C)S[C@@H]2[C@H](NC(=O)[C@H](N)c3ccccc3)C(=O)N2[C@H]1C(=O)OCOC(=O)[C@@H]1N2C(=O)C[C@H]2S(=O)(=O)C1(C)C`, the Potency result in experiment [1], in experiment [2], in experiment [3], in experiment [5], in experiment [6] and in experiment [7] was “inactive” throughout. Further, the Potency result (in experiment [8]; in experiment [9]; in the experiment with Aromatase (Homo sapiens)) was “inactive” throughout. The Potency in experiment [4] is 13.4 µM [inconclusive] (active).
Regarding `CO/N=C(\C(=O)N[C@@H]1C(=O)N2C(C(=O)O)=C(CSc3nnnn3C)CS[C@H]12)c1csc(N)n1`, the Potency result in [1], in experiment [2], in experiment [3], in experiment [4], in [5] and in experiment [6] was “inactive” throughout. For the same compound, the Potency result (in experiment [7]; in experiment [8]; in experiment [9]; with Aromatase (Homo sapiens)) was “inactive” each time.
For `S=C=Nc1ccc(N=C=S)cc1`, the Potency entry in experiment [1], in experiment [2], in [3], in experiment [4], in experiment [5] and in experiment [8] was “inactive” each time. Moreover, the Potency result (in [9]; in the experiment with Aromatase (Homo sapiens)) was “inactive” in each case. Moreover, the results for the Potency in experiment [6] and in [7] were 15.1 µM [inconclusive] (active) and 1.06 µM (active), respectively.

For the origin of these results see PubChem BioAssay (Tox21).
